Measured values: PubChem BioAssay AID492972 (The Scripps Research Institute Molecular Screening Center, 2010)
Among all 340,000 compounds or so, about 930 (0.27%) were called active.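 The calls were made as follows: active = inhibition above the screen-wide average of all tested compounds plus 3 SD (cut at about 25% in these data); inactive = the rest.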 Many of the other results were omitted from the sample, so actives are more common in it than they were.

Each compound was assayed against Platelet-activating factor acetylhydrolase IB subunit alpha1 (Homo sapiens) (UniProt Q15102) (assay: inhibition of PAF acetylhydrolase 1B subunit 3 – biochemical, fluorescence polarization, human, primary screen (AID 492972;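 also: 0% = enzyme with DMSO only and 100% = wells lacking PAFAH1B3 protein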)). Details: recombinant PAFAH1B3, FP-rhodamine probe, at 3.39 µM, stronger effect = higher value.
Platelet-activating factor acetylhydrolase IB subunit alpha1 (Homo sapiens), sequence (Q15102 whole entry, looked up): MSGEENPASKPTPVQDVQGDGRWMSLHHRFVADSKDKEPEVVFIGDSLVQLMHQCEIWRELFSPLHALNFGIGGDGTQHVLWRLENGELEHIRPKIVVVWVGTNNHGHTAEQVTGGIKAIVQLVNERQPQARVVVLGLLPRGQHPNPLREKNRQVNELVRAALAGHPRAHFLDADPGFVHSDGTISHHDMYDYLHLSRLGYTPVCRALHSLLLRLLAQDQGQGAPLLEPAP

| Structure (SMILES) | inhibition |
| --- | --- |
| CC(C)c1ccc(-c2nn[nH]n2)cc1 | 5.47% (inactive) |
| c1ccc(-c2c[nH]c(-c3ccccc3)c2)cc1 | 3.23% (inactive) |
| COC(=O)C1=C(C)NC(=O)/C1=C/c1ccc(CNS(=O)(=O)c2ccc(C)cc2)o1 | 10.7% (inactive) |
| CC(C)N(C)C(=O)CCc1nnc(CCc2c[nH]c3ccccc23)o1 | 1.11% (inactive) |
| CCC(C)C(NC(=O)C1CCC(=O)N1C(=O)OCc1ccccc1)C(=O)NC(C(=O)N1CCCC1C(N)=O)C(C)CC (stereo not given) | -7.74% (inactive) |
| COC(=O)CCSc1cc([N+](=O)[O-])cc2c1c(C1OCCS1)nn2-c1ccccc1 (stereo not given) | -0.28% (inactive) |
| O=C(NCc1ccccc1)C(c1cccnc1)N(C(=O)c1csnn1)c1ccc(F)cc1 (stereo not given) | 4.83% (inactive) |
| Cc1c(-c2ccccc2)n[nH]c1C(=O)N=Nc1c(O)[nH]c2ccccc12 | -61.7% (inactive) |
| CN(C(=O)c1cccc(NC(=O)Cc2cccc(NC(=O)C3CCCN(C(=O)C4CC4)C3)c2)c1)C1CCC1 (stereo not given) | 1.82% (inactive) |
| Cc1cccnc1CCNC(=O)C1CCC(=O)N(Cc2cccc(F)c2)C1 (stereo not given) | 2.19% (inactive) |
| CCCN(CCC)C(=O)C1c2ccccc2Oc2ccccc21 | 27.8% (active) |
| CCOC(=O)c1ccn(-c2nc(-c3ccco3)cc(C(F)(F)F)n2)n1 | 1.73% (inactive) |
| COC(=O)c1ccccc1NC(=O)CSc1n[nH]c(-c2ccncc2)n1 | -3.63% (inactive) |
| CC(C)CC[n+]1ccn(C2=C([O-])c3ccccc3C(=O)/C2=N\S(=O)(=O)c2ccccc2)c1 | 34.1% (active) |
| COc1ccc(S(=O)(=O)/N=C2\C=C(NS(=O)(=O)c3ccccc3)C(=O)c3ccccc32)cc1 | -2.66% (inactive) |
| O=C(Nc1nnc(-c2ccccc2)o1)c1cccc(S(=O)(=O)N2CCOCC2)c1 | 4.84% (inactive) |
| Cc1cccc(N=C2NC(=O)/C(=C/c3cn(C)c4ccccc34)S2)c1 | 31.3% (active) |
| NC(=O)[C@H]1CC2(CC(c3cccc(NC(=O)[C@H]4CCC(=O)N4)c3)=NO2)CN1C(=O)c1ccccc1C(=O)c1ccccc1 (stereo not given in full) | -3.78% (inactive) |
| C[n+]1cccc(C(=O)O)c1 | 4.85% (inactive) |
| CN(N)c1nc(N2CCCC2)nc(N2CCCC2)n1 | -3.46% (inactive) |
| Cc1cc(C)n(C(=O)CCNC(=O)c2ccccc2Cl)n1 | -1.83% (inactive) |
| CCC(CO)Oc1cc(NC(=O)c2cccc3ccccc23)c2ncn(C(C)C)c2c1 (stereo not given) | -4.73% (inactive) |
| Cc1ccc(S(=O)(=O)N2CCN(C)CC2)cc1 | 2.98% (inactive) |
| COc1cccc(Cn2cc(/C=N/NC(=O)c3cc(O)cc(O)c3)c3ccccc32)c1 | 37.5% (active) |
| CN(C)C(=O)CCc1ccc2c3c([nH]c2c1)[C@]1(C)[C@@H](C(=O)N2CCOCC2)C[C@H](CC(=O)NCCc2ccccn2)C(=O)N1CC3 | 12.3% (inactive) |
